Rows were chosen to be rich in hits. Some 1.4% of all compounds tested hit in one or more screens of this group.
p53 reactivation: qHTS assay for re-activators of p53 using a Luc reporter | H1299 p53-A138V BP100-luciferase reporter, luminescence, 24 h | Potency, µM (doses to about 92.2 µM), for the others: at the top dose activity change, positive = activation, usual class: activators | 320,000 compounds, 0.063% hits | AID 504706, 2011; further: potency means the concentration at half of the fitted maximal effect; % of control where 0% means no effect; nearly all actives have a fitted effect of over 45% in size
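H1299 (p53-null), stable ts p53-A138V + BP100-Luc; 1000 cells/well, Opti-MEM/10% FBS; cpd 4 pt, 1:5; 24 h, 37 deg C, 5% CO2; detection reagent 10 min RT; luminescence.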
TSHR antag: Antagonists of the Thyroid Stimulating Hormone Receptor: HTS campaign; activity change, negative = inhibition, % at 11.5 µM; TSHR-expressing cells, TSH-stimulated cAMP HTRF, 2 h; active compounds read low; 330,000 compounds, 0.2% hits; AID 504810, 2011;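 active means activity change below a set negative limit, meaning inhibition stronger than a set level, cut at about -70% in these data; inconclusive means activity change between two set negative limits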; further: on the % scale 0 is the no-effect control and ±100 the full control effect
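Antagonism was scored as loss of TSH-driven cAMP in TSHR cells, stimulated with 4nM TSH (EC80) for 2 hours at 37 deg C and detected by homogeneous HTRF competition immunoassay.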
N370S GC mod: qHTS Assay for Inhibitors and Activators of N370S glucocerebrosidase as a Potential Chaperone Treatment of Gaucher Disease | N370S GC spleen homogenate, 4MU-glucoside fluorescence | Potency, µM (doses to about 59.4 µM), for inactives: at the top dose activity change, negative = inhibition, actives largely listed as inhibitors | Lysosomal acid glucosylceramidase (Homo sapiens), P04062 | 330,000 compounds, 0.092% hits;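 further: potency means the concentration at half of the fitted maximal effect; 0% = full enzyme activity and -100% = no enzyme basal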
BRCA1 expr act: qHTS Assay to Identify Small Molecule Activators of BRCA1 Expression; MCF7-BRCA1-FFLuc reporter, luminescence, 48 h; response scale: scaled: vehicle 0%, 10 µM genistein 100%; Potency, µM (doses to about 46.1 µM), for the others: at the highest dose activation, most hits filed as activators; 380,000 compounds, 1.1% hits; AID 624202, 2012; further: potency means the concentration at half of the fitted maximal effect; nearly all actives have a fitted effect of over 80% in size
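Quantitative HTS in MCF7 cells stably reporting BRCA1 expression via firefly luciferase. Compound treatment lasts 48 h at 37 °C in phenol-red free MEM. Activation is expressed relative to genistein at 10 microM and DMSO.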
TCR activator: Activators of T cell receptors: qHTS campaign; AID 504894, 2011; primary human leukocytes, anti-CD3, IL-2 HTRF, 48 h; Potency, µM (top dose mostly 9.22 µM), for inactives: top-dose activation of IL-2 secretion, actives largely listed as activators; 330,000 tested, under 10 active; further: % of control where 0% means no effect
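HTRF read-out of IL-2 secretion: europium cryptate donor excited at 320nm, d2 acceptor emission at 665nm. Cells were primary human leukocytes incubated 48 hr with compounds and a-CD3 beads, supplying TCR signal only.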
GLS inh: qHTS for Inhibitors of Glutaminase (GLS). AID 624170, 2012. 410,000 compounds, 0.21% hits. Potency, µM (highest dose often 45.5 µM), without a hit: at the top dose activity change, negative = inhibition, actives largely listed as inhibitors. GLS enzymatic activity, qHTS titration; further: potency means the concentration at half of the fitted maximal effect; on the % scale 0 is the no-effect control and ±100 the full control effect
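Enzyme dispensed in phosphate buffer (45 mM, pH 8.2, 0.02% Tween-20), compounds pinned in, then 1 mM L-glutamine solution and the glutamate oxidase–HRP–Amplex Red mix added; fluorescence read immediately and again after 30 min at room temperature.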
* hit, by the source's call; u = inconclusive; x = no result shown; [ ] = remark or other dose. Unless noted, the call rests on the fitted dose curve; in most records, active means well fitted curve in the direction sought with a large enough effect; inconclusive means small, poorly fitted or top-dose-only effect, or another doubt; inactive means no such curve, though single readings can be large; an effect the other way counts as inactive or inconclusive.

SMILES | p53 reactivation | TSHR antag | N370S GC mod | BRCA1 expr act | TCR activator | GLS inh
Cc1cccc(N2C(=O)NC(=O)/C(=C/c3ccc([N+](=O)[O-])o3)C2=O)c1 | -4% | -16 | 5% | 2% | -2%[46.1 µM] | 7.1µM*
O=C(C1CC(c2ccc(Cl)c(Cl)c2)=NO1)N1CCC2(CC1)OCCO2 (stereo not given) | -5% | 3 | 5% | 8.9µM* | -2% | 0%
CCOC(=O)c1ccc(N2Cc3ccccc3C2=NC(=O)c2cccc([N+](=O)[O-])c2)cc1 | x | x | x | 5µM* | 2% | 1%
O=C(c1cc2ccccn2n1)N1CCN(Cc2ccccc2)CC1 | u | 16 | -7% | 10µM* | 9% | -7%
CN1CCN(c2ccc([N+](=O)[O-])c3no[n+]([O-])c23)CC1 | -16% | -97* | -4% | -82% | 0% | -4%
C[C@]12CC[C@H](O)C[C@H]1CCC1C2CC[C@]2(C)[C@@H](c3ccc(=O)oc3)C[C@H]3O[C@]132 (stereo not given in full) | x | x | x | -49% | x | 0%
C[C@@H](Cc1cccc(C(F)(F)F)c1)NCCCc1ccccc1 | x | x | -18% | x | x | x
COc1cccc([C@@]2(O)CCCCC2CN(C)C)c1 (stereo not given in full) | x | x | -12% | x | x | x
CCC1CC2CC3c4[nH]c5ccc(OC)cc5c4CCN(C2)C13 (stereo not given) | x | x | x | x | x | 21%[99.4 µM]
CC1(C)C[C@H]2C=C(C=O)[C@]3(C=O)C[C@]3(C)[C@H]2C1 | -10% | -87* | 4% | -68% | -9% | -1%
COC(=O)C1=C(c2ccc(-c3ccccc3)c(F)c2)C[C@@H]2CC[C@H]1N2C(=O)NCCOc1ccccc1 | -6% | -89* | x | -43% | 3% | 4%
CC[C@@]1(C(=O)OC)N[C@H](CN(C)C(=O)Nc2ccc(OC)cc2)[C@@H]2C(=O)N(Cc3ccccc3)C(=O)[C@@H]21 | 15% | -11 | x | 10µM* | 6% | 18%
O=C1NC(=S)N(c2ccc(F)cc2)C(=O)/C1=C/c1ccco1 | x | -3 | -4% | x | x | x
CN1CC[C@]23c4c5ccc(O)c4OC2C(O)CCC3[C@H]1C5 (stereo not given in full) | x | x | x | x | x | 54%[99.4 µM]
Nc1ccc2c(c1)oc1ccccc12 | 3% | 45 | 15% | 7.1µM* | 1% | 8%
